Among the test systems are HCT-15 colon; HT29 colon; SNB-75 CNS; SNB-19 CNS; U251 CNS; PC-3 prostate; SK-MEL-5 melanoma; UACC-62 melanoma; LOX IMVI melanoma; SK-MEL-28 melanoma.
What all share (test): NCI-60 one-dose screen, 48 h (100 = growth as untreated, 0 = no growth, -100 = all killed)
Holding throughout (settings): 10 µM unless noted

Where “and” joins values, the source holds several entries; their conditions need not be identical. Identical values can stand only once. About 83,000 compounds went through this panel and 20% of them were active in at least one assay; those are over-represented in the sample as a whole.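 Cell lines were cultured in 96-well plates, exposed to a single compound concentration, and assessed for percent growth 48 hours later.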 Calls of active or inactive are those of the source. Rule for the calls: active = growth percent below 10; inactive = the rest.

Turning to `CCCCNC(=O)c1ccccc1C`, the growth with HCT-15 colon was 93.4% (inactive); in the experiment with HT29 colon, 102% (inactive); in the experiment with SNB-75 CNS, 99% (inactive); with SNB-19 CNS it was 98.2% (inactive); in the experiment on U251 CNS, 99.3% (inactive); with PC-3 prostate it was 88.2% (inactive). In addition, the growth with SK-MEL-5 melanoma was 93.3% (inactive); with UACC-62 melanoma it was 101% (inactive); in the experiment on LOX IMVI melanoma, 96.9% (inactive); in the experiment on SK-MEL-28 melanoma it was 101% (inactive).
Take `O=C(O)c1ccc2c3ccc(C(=O)O)c4c(C(=O)O)ccc(c5ccc(C(=O)O)c1c25)c43`: the growth with HCT-15 colon is 108% (inactive); in the experiment on HT29 colon it was 111% (inactive); in the experiment with SNB-75 CNS it was 85.4% (inactive); in the experiment with SNB-19 CNS, 96.8% (inactive); with U251 CNS, 106% (inactive); in the experiment on PC-3 prostate it was 101% (inactive). Besides, the growth was 102% (inactive) in the experiment on SK-MEL-5 melanoma, 90.9% (inactive) with UACC-62 melanoma, 92.7% (inactive) with LOX IMVI melanoma and 112% (inactive) with SK-MEL-28 melanoma.
In the case of `Clc1ccc2sc(-c3ccccc3)nc2c1`, the growth with HCT-15 colon was 100% (inactive); with HT29 colon it was 95.1% (inactive); in the experiment with SNB-75 CNS, 67.7% (inactive); with SNB-19 CNS it was 97.6% (inactive); in the experiment with U251 CNS it was 105% (inactive); in the experiment on PC-3 prostate it was 88% (inactive). Besides, the growth in the experiment with SK-MEL-5 melanoma was 91% (inactive); in the experiment on UACC-62 melanoma it was 86.2% (inactive); with LOX IMVI melanoma it was 101% (inactive); in the experiment with SK-MEL-28 melanoma, 106% (inactive).
Regarding `CCN(CC)C(=S)SCCO`, the growth was 107% (inactive) in the experiment with HCT-15 colon; 99.8% (inactive) with HT29 colon; 89.4% (inactive) with SNB-75 CNS; 104% (inactive) with SNB-19 CNS; 98.2% (inactive) in the experiment on U251 CNS; 103% (inactive) in the experiment with PC-3 prostate. The growth with SK-MEL-5 melanoma is 99.7% (inactive); in the experiment with UACC-62 melanoma it was 107% (inactive); in the experiment on LOX IMVI melanoma it was 97% (inactive); in the experiment on SK-MEL-28 melanoma it was 112% (inactive).
With `CC(O)CCNC(c1ccccc1)C(O)c1ccccc1` (stereo not given), the growth in the experiment on HCT-15 colon was 109% (inactive); with HT29 colon it was 97.3% (inactive); in the experiment on SNB-75 CNS it was 96.5% (inactive); in the experiment on SNB-19 CNS, 103% (inactive); in the experiment with U251 CNS it was 106% (inactive); with PC-3 prostate, 94.8% (inactive). The growth with SK-MEL-5 melanoma is 109% (inactive); in the experiment with UACC-62 melanoma it was 108% (inactive); in the experiment on LOX IMVI melanoma, 99% (inactive); in the experiment with SK-MEL-28 melanoma, 112% (inactive).
Consider `COc1ccc(CCl)c(C)c1OC`, for which the growth was 106% (inactive) with HCT-15 colon; 102% (inactive) in the experiment with HT29 colon; 104% (inactive) with SNB-75 CNS; 107% (inactive) in the experiment on SNB-19 CNS; 97.6% (inactive) in the experiment with U251 CNS; 94.2% (inactive) with PC-3 prostate. For the same compound, the growth is 90.8% (inactive) in the experiment with SK-MEL-5 melanoma, 99.5% (inactive) in the experiment on UACC-62 melanoma, 94.3% (inactive) in the experiment with LOX IMVI melanoma and 109% (inactive) in the experiment on SK-MEL-28 melanoma.
Take `CNc1ccc(O)cc1`: the growth is 103% (inactive) and 102% (inactive) with HCT-15 colon; 114% (inactive) and 113% (inactive) with HT29 colon; 84.1% (inactive) and 66.5% (inactive) in the experiment on SNB-75 CNS; 102% (inactive) and 98.3% (inactive) in the experiment with SNB-19 CNS; 101% (inactive) and 99.3% (inactive) in the experiment on U251 CNS; 102% (inactive) and 100% (inactive) in the experiment with PC-3 prostate. Besides, the growth in the experiment with SK-MEL-5 melanoma is 98.2% (inactive) and 112% (inactive); in the experiment with UACC-62 melanoma, 108% (inactive) and 89.3% (inactive); in the experiment on LOX IMVI melanoma, 101% (inactive) and 93.9% (inactive); with SK-MEL-28 melanoma, 114% (inactive) and 137% (inactive).
Take `C/C(=C\c1ccccc1)C(O)C(=O)c1nc2ccc([N+](=O)[O-])cc2[nH]c1=O` (stereo not given): the growth was 100% (inactive) with HCT-15 colon; 102% (inactive) in the experiment with HT29 colon; 88.6% (inactive) with SNB-75 CNS; 85.5% (inactive) with SNB-19 CNS; 83.2% (inactive) with U251 CNS; 79.7% (inactive) with PC-3 prostate. Further, the growth in the experiment on SK-MEL-5 melanoma is 82.6% (inactive); in the experiment with UACC-62 melanoma it was 72.3% (inactive); with LOX IMVI melanoma, 75.9% (inactive); in the experiment with SK-MEL-28 melanoma, 112% (inactive).
Regarding `Cc1ccc(N)cc1S(=O)(=O)O`, the growth with HCT-15 colon was 107% (inactive) and 113% (inactive); in the experiment with HT29 colon it was 95.3% (inactive) and 124% (inactive); with SNB-75 CNS it was 97.3% (inactive); with SNB-19 CNS, 107% (inactive) and 108% (inactive); in the experiment on U251 CNS it was 106% (inactive) and 103% (inactive); with PC-3 prostate, 98.9% (inactive). The growth was 112% (inactive) and 109% (inactive) with SK-MEL-5 melanoma; 105% (inactive) and 108% (inactive) with UACC-62 melanoma; 105% (inactive) and 109% (inactive) in the experiment on LOX IMVI melanoma; 109% (inactive) and 113% (inactive) in the experiment with SK-MEL-28 melanoma.
For `CC(=O)Oc1cc(C(C)C)c(OCCN(C)C)cc1C`, the growth with HCT-15 colon was 105% (inactive) and 104% (inactive); in the experiment on HT29 colon, 110% (inactive) and 115% (inactive); in the experiment on SNB-75 CNS, 102% (inactive) and 89.9% (inactive); with SNB-19 CNS, 105% (inactive) and 98.2% (inactive); with U251 CNS, -90.7% (active) and 97.7% (inactive); in the experiment with PC-3 prostate, 92% (inactive) and 103% (inactive). The growth is 106% (inactive) and 103% (inactive) with SK-MEL-5 melanoma; 99.7% (inactive) and 94% (inactive) with UACC-62 melanoma; 94% (inactive) and 102% (inactive) in the experiment with LOX IMVI melanoma; 119% (inactive) and 88.5% (inactive) with SK-MEL-28 melanoma.
On to `CC(C)(C)C1CCC(=NO)CC1` (stereo not given), for which the growth in the experiment on HCT-15 colon was 106% (inactive); with HT29 colon, 95% (inactive); in the experiment with SNB-75 CNS, 85.6% (inactive); in the experiment on SNB-19 CNS it was 96% (inactive); in the experiment with U251 CNS, 99.9% (inactive); with PC-3 prostate, 86.7% (inactive). Moreover, the growth was 104% (inactive) in the experiment with SK-MEL-5 melanoma, 99.4% (inactive) in the experiment with UACC-62 melanoma, 99.8% (inactive) in the experiment on LOX IMVI melanoma and 110% (inactive) in the experiment on SK-MEL-28 melanoma.
For `COCCNC(C)=O`, the growth in the experiment on HCT-15 colon was 100% (inactive); in the experiment with HT29 colon, 108% (inactive); in the experiment with SNB-75 CNS, 99.2% (inactive); with SNB-19 CNS it was 104% (inactive); in the experiment with U251 CNS, 98.1% (inactive); with PC-3 prostate it was 101% (inactive). Besides, the growth is 96.7% (inactive) with SK-MEL-5 melanoma, 99.9% (inactive) with UACC-62 melanoma, 105% (inactive) in the experiment with LOX IMVI melanoma and 112% (inactive) with SK-MEL-28 melanoma.
Take `O=C(Nc1ccccc1)OCC(CN1CCCCC1)OC(=O)Nc1ccccc1` (stereo not given): the growth in the experiment with HCT-15 colon is 84.9% (inactive) and 99.5% (inactive); with HT29 colon, 69.6% (inactive) and 87.2% (inactive); in the experiment on SNB-75 CNS, 56.4% (inactive) and 80.6% (inactive); in the experiment on SNB-19 CNS, 90.9% (inactive) and 92.8% (inactive); in the experiment on U251 CNS it was 67.7% (inactive) and 91.1% (inactive); with SK-MEL-5 melanoma it was 60.5% (inactive) and 93.7% (inactive). Further, the growth in the experiment on UACC-62 melanoma was 80.7% (inactive) and 101% (inactive); with LOX IMVI melanoma, 76.7% (inactive) and 95.2% (inactive); with SK-MEL-28 melanoma, 91.5% (inactive) and 105% (inactive).
On to `COc1ccccc1OCC(O)CO` (stereo not given), for which the growth is 95.1% (inactive) and 105% (inactive) with HCT-15 colon; 100% (inactive) and 103% (inactive) in the experiment with HT29 colon; 87.7% (inactive) and 90.7% (inactive) in the experiment on SNB-75 CNS; 96.4% (inactive) and 84.9% (inactive) in the experiment on SNB-19 CNS; 96.9% (inactive) and 81.3% (inactive) in the experiment on U251 CNS; 104% (inactive) and 100% (inactive) in the experiment with SK-MEL-5 melanoma. Also, the growth with UACC-62 melanoma is 100% (inactive); in the experiment with LOX IMVI melanoma, 99.5% (inactive) and 100% (inactive); with SK-MEL-28 melanoma it was 95.5% (inactive) and 108% (inactive).
Consider `CCc1ccc(OC(=O)CCl)cc1`, for which the growth in the experiment on HCT-15 colon was 107% (inactive); with HT29 colon, 107% (inactive); in the experiment on SNB-75 CNS, 89.7% (inactive); in the experiment with SNB-19 CNS it was 108% (inactive); in the experiment on U251 CNS, 97% (inactive); in the experiment with SK-MEL-5 melanoma, 105% (inactive). Also, the results for the growth with LOX IMVI melanoma and in the experiment with SK-MEL-28 melanoma were 93.3% (inactive) and 98.4% (inactive), respectively.
As to `CCOC(=O)c1ccc(C(=N)N)cc1`, the growth in the experiment with HCT-15 colon is 103% (inactive); in the experiment with HT29 colon, 106% (inactive); with SNB-75 CNS, 100% (inactive); with SNB-19 CNS it was 113% (inactive); in the experiment on U251 CNS, 100% (inactive); with SK-MEL-5 melanoma it was 107% (inactive). Moreover, the growth with UACC-62 melanoma was 108% (inactive); in the experiment on LOX IMVI melanoma, 97.9% (inactive); in the experiment with SK-MEL-28 melanoma, 120% (inactive).

Source of the values: PubChem BioAssay (NCI).
